Source: PubChem BioAssay (NCATS)
Where “and” joins values, the source holds several entries; their conditions need not be identical. Equal entries are not always repeated. Records with an inconclusive call do not appear. Calls of active or inactive are those of the source. Unless noted, calls follow the shape of the dose curve; as a rule, active = well fitted curve in the direction sought with a large enough effect; inconclusive = small, poorly fitted or top-dose-only effect, or another doubt; inactive = no such curve, though single readings can be large; an effect the other way counts as inactive or inconclusive.

Columns and labels:
[1] = qHTS Assay for Identifying Gametocytocidal Compounds (AID 743244); also: potency is read from the fitted curve at half-maximal effect;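 as to max response: % is scaled to controls: 0 for no effect and ±100 for the full control effect; actives lower the fluorescent signal which means gametocytes are killed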; details: P. falciparum 3D7 stage III-V gametocytes, alamarBlue, 72 h; max response: stronger effect = lower value
Method in brief: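 P. falciparum 3D7 stage III–V gametocytes (20,000 cells/well) were exposed to compounds for 72 h at 37 °C, 5% CO2. AlamarBlue was then added for 24 h; decreased resorufin fluorescence (Ex 525/Em 598 nm) indicated loss of viability.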

[2] = qHTS profiling for inhibitors of Plasmodium falciparum (3D7) proliferation (AID 743322; call rule not given here;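 also: infected erythrocytes exposed to compound for 72 h before lysis; 100% = DMSO vehicle wells and 0% = 0.29 µM artemisinin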); details: P. falciparum 3D7 proliferation; at 28.7 µM (top of the series) unless noted
Method in brief: (§1)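 Parasite DNA was quantified by SYBR Green I fluorescence (ex 485, em 535 nm) after overnight lysis in saponin/Triton buffer at room temperature. Cultures at 0.3% parasitemia and 2.5% hematocrit were first exposed to compound for 72 h at 37 C; signals were normalised to artemisinin (0.29 uM) and vehicle wells.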

[3] = qHTS profiling for inhibitors of Plasmodium falciparum (DD2) proliferation (AID 743323; call rule not given here); details: lower = more inhibition; at 28.7 µM (top of the series) unless noted
Method in brief: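 SYBR Green fluorescence (ex 485, em 535 nm) of lysed cultures gives parasite DNA content; wells normalized to artemisinin (0.29 uM) and DMSO controls. Infected red cells: 0.3% parasitemia, 2.5% hematocrit, 72 h, 37 C.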

[4] = qHTS profiling for inhibitors of Plasmodium falciparum (HB3) proliferation (AID 743324); details: Plasmodium falciparum HB3 blood-stage proliferation; at 28.7 µM (top of the series) unless noted;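 also: 100% = DMSO vehicle wells and 0% = artemisinin-treated control wells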
Method in brief: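 SYBR Green fluorescence (485 ex/535 em) of lysed cultures, incubated overnight at room temperature in the dark, quantifies parasite DNA. Infected erythrocytes at 0.3% parasitemia and 2.5% hematocrit were exposed 72 h; values normalized to DMSO and 0.29 uM artemisinin controls.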

[5] = molecular target: Hexokinase-4 (Homo sapiens) + Glucokinase regulatory protein (Homo sapiens) (UniProt P35557+Q14397); assay: qHTS assay for inhibitors of recombinant human GCK-GKRP interaction: HTRF assay (AID 743207);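 also: 0% = DMSO with GCK present and -100% = DMSO wells lacking GCK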
Method in brief: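 GST-GCK and FLAG-GKRP (5 nM each) were combined with 2 uM S6P in pH 7.1 Hepes/MgCl2/KCl/DTT buffer, then compound and anti-FLAG XL665/anti-GST K antibodies were added. After 60 min at room temperature, HTRF 665/615 nm emission was read.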

[6] = qHTS profiling of the MIPE4 collection as inhibitors of Plasmodium falciparum (3D7) proliferation (AID 743344; call rule not given here;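 also: scaled between DMSO vehicle wells and 0.29 µM artemisinin as full inhibition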); details: P. falciparum 3D7 in erythrocytes, SYBR Green DNA fluorescence, 72 h; at 28.5 µM (top of the series) unless noted
Method in brief: as §1

[7] = qHTS profiling of the MIPE4 collection as inhibitors of Plasmodium falciparum (DD2) proliferation (AID 743345; call rule not given here); details: P. falciparum Dd2 in erythrocytes, SYBR Green DNA, 72 h; at 28.5 µM (top of the series) unless noted
Method in brief: as §1

[8] = qHTS profiling of the MIPE4 collection as inhibitors of Plasmodium falciparum (DD2) proliferation (Rep 2) (AID 743346; call rule not given here); details: P. falciparum Dd2 in erythrocytes, SYBR Green DNA, 72 h; at 28.5 µM (top of the series) unless noted
Method in brief: as §1

[9] = qHTS profiling of the MIPE4 collection as inhibitors of Plasmodium falciparum (HB3) proliferation (AID 743347; call rule not given here;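 also: plate controls were DMSO vehicle wells for no effect and artemisinin wells for full effect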); details: P. falciparum HB3 in erythrocytes, SYBR Green DNA, 72 h; at 28.5 µM (top of the series) unless noted
Method in brief: as §1

[10] = High-throughput drug toxicity screening in the BPDCN cell line Gen2.2 (AID 1224824; call rule not given here;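 also: cells exposed to compounds for 48 h before reading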); details: Gen2.2 BPDCN cells; at 45.8 µM (top of the series) unless noted
Method in brief: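 Gen2.2 cells (500/well) in phenol red-free RPMI with 10% FBS were exposed to compounds for 48 h at 37 °C, 5% CO2. Viability was read by CellTiter-Glo luminescence and normalized to DMSO (100%) and 9.2 uM bortezomib (0%).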

[11] = qHTS assay for measurement of the activity of small molecule inhibitors on Zika virus induced Caspase-3 activity in human iPSC derived neural progenitor cells (hNPCs) (AID 1224857); also: % of control where 0% means no effect; nearly all actives have a fitted effect of over 65% in size
Method in brief: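 hNPCs seeded 350 cells/well, cultured 16–20 h; compounds added 1 h before ZIKV (2 FFU/cell), 37 C 6 h. Caspase-Glo 3/7 luminescence after 30 min RT; % inhibition from induction scaled to uninfected (0%) and infected (100%) wells.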

[12] = qHTS assay for measurement of the activity of small molecule inhibitors on Zika virus induced Caspase-3 activity in human astrocytoma cells (AID 1224859);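 also: plate controls were ZIKV-infected untreated cells for no effect and uninfected cells for full effect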
Method in brief: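 Luminescence read-out (Caspase-Glo 3/7, 30 min RT) of caspase activity in SNB-19 cells infected 6 h with ZIKV, 2 FFU/cell, after 1 h compound pretreatment; % inhibition from induction normalised to uninfected (0%) and infected (100%) wells.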

[13] = qHTS Screen of the MIPE 4.0 Collection Against Ewings Sarcoma (RDES) (AID 1259252); also: nearly all actives have a fitted effect of over 35% in size; also: potency is read from the fitted curve at half-maximal effect
Method in brief: (§2)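 Viability screen: 48 h incubation at 37C, 95% humidity, 5% CO2 with serially titrated compound, followed by CellTiter-Glo readout.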

[14] = qHTS Screen of the MIPE 4.0 Collection Against Ewings Sarcoma (TC71) (AID 1259253); also: nearly all actives have a fitted effect of over 40% in size; also: potency is read from the fitted curve at half-maximal effect
Method in brief: as §2

[15] = qHTS Screen of the MIPE 4.0 Collection Against Ewings Sarcoma (EW8) (AID 1259255); also: nearly all actives have a fitted effect of over 35% in size; also: potency is read from the fitted curve at half-maximal effect;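 as to viability: 100% = DMSO-treated cells and 0% = medium-only wells without cells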
Method in brief: as §2

[16] = qHTS assay for cell viability of HEK293 cells (AID 743288); details: ATP luminescence (CellTiter-Glo), 18 h; max response: stronger effect = lower value; also: % is scaled to controls: 0 for no effect and ±100 for the full control effect; nearly all actives have a fitted effect of over 50% in size
Method in brief: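 After 18 h compound exposure at 37 C, parental HEK293 cells (2,000/well) are lysed with CellTiter-Glo and luminescence is read following 30 min at room temperature.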

[17] = qHTS assay for cell viability of the p53RE-bla HCT-116 cell line (AID 743292); also: % is scaled to controls: 0 for no effect and ±100 for the full control effect; nearly all actives have a fitted effect of over 55% in size
Method in brief: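 Quantitative high-throughput format: compounds in DMSO were pinned onto p53RE-bla HCT-116 cells (4,000/well) and incubated 16 h at 37 C. Total intracellular ATP, read by CellTiter-Glo luminescence, reflects viable cell number.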

Chain of Hexokinase-4 (Homo sapiens) + Glucokinase regulatory protein (Homo sapiens) (P35557 whole entry, looked up): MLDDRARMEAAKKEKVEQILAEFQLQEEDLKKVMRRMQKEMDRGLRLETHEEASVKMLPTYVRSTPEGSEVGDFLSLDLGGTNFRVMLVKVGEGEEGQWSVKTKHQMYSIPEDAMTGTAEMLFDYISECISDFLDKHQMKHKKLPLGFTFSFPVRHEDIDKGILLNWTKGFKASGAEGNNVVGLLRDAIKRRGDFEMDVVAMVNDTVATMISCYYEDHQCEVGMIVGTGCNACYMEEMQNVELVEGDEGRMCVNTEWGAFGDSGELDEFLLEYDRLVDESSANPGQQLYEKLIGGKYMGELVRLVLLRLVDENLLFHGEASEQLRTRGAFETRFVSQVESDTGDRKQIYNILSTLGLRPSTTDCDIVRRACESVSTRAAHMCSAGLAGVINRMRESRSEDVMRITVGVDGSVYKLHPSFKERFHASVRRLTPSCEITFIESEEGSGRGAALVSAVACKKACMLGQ
Chain of Hexokinase-4 (Homo sapiens) + Glucokinase regulatory protein (Homo sapiens) (Q14397 whole entry, looked up): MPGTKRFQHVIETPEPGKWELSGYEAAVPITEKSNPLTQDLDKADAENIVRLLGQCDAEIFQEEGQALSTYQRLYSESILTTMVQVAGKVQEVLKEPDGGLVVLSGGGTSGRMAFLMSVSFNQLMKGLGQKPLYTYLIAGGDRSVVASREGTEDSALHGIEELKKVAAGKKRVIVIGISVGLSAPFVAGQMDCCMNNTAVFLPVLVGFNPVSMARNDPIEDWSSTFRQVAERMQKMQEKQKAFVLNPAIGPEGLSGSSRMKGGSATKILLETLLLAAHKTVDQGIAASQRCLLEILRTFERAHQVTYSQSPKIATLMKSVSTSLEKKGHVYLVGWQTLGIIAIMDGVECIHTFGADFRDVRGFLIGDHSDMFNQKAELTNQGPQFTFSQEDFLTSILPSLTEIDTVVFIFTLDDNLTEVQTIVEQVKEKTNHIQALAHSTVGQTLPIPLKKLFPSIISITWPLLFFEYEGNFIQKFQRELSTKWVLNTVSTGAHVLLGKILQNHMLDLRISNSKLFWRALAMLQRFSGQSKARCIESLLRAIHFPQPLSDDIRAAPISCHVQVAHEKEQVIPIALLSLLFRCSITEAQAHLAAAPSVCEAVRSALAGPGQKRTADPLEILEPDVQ

SMILES	max response [1]	remaining parasite growth % (stronger effect = lower value) [2]	activity, percent of control [3]	remaining proliferation (% of control), lower = more inhibition [4]	outcome [5]	parasite growth, % of DMSO control [6]	parasite growth remaining, % of DMSO control (lower = more inhibition) [7]	parasite growth, % of control (lower = inhibition) [8]	growth, % of control [9]	cell viability, % of control (lower = more cytotoxic) [10]	Potency [11]	Potency [12]	Potency [13]	Potency [14]	Potency [15]	Potency [1]	max response [16]	Potency [17]
O=C(OCC#CCSc1nnc(-c2ccc3ccccc3c2)o1)c1cc2ccccc2s1	9.28% (inactive)	117%	105%	125%														
CCOC(=O)C1=C[C@]2(CC)CCCN3CCc4c(n1c1ccccc41)[C@@H]32					inactive	5.46% and 17.8%	8.67% and 83.7%	35.2% and 34.2%	10% and 13.6%	13.3%	inactive	inactive	23.5 µM (active)	20.9 µM (active)	18.7 µM (active)			
O=c1ncn2nc(Sc3ccc(F)cc3F)ccc2c1-c1c(Cl)cccc1Cl	5.63% (inactive)	32.8%	80.3%	23.8%		17.6%	76.3%	18.7%	13.6%	98.9%	inactive		20.9 µM (active)					
CCN(c1ccccc1)c1cc(NC)[n+](C)c(C)n1		76.6%	73.7%	38.1%		47.7%	94.6%	58.7%	85.9%	138%	inactive	inactive	7.43 µM (active)	inactive	inactive			
CC1(C)SCCN(S(=O)(=O)c2ccc(OCC#CCO)cc2)[C@@H]1C(=O)NO	1.92% (inactive)	107%	104%	81.4%		65.2%	66%	70%	112%	80%	inactive	inactive	inactive	13.2 µM (active)	inactive			
N[C@@H]1CONC1=O	2.44% (inactive) and 21.1% (inactive)				inactive	398%	120%	80.9%	650%	150%	inactive	inactive	inactive	inactive	inactive			
Cc1cc(-c2nnc3n2CCCCC3)c(C)n1-c1ccc(F)cc1		7.99%	9.31%	0.91%												18.7 µM (active)		
CCCCCCCc1ccc(CCc2cccc(O)c2C(=O)O)cc1	25.6% (inactive)	93%	88.3%	58.6%		68.8%	99.9%	66.9%	81.6%	161%	inactive	inactive	18.7 µM (active)	16.6 µM (active)				
CN[C@@H](C)C(=O)N[C@H]1CCCC[C@H]2CC[C@@H](C(=O)N[C@@H](c3ccccc3)c3cn(CCCCc4ccc(CCCCn5cc([C@@H](NC(=O)[C@@H]6CC[C@@H]7CCCC[C@H](NC(=O)[C@H](C)NC)C(=O)N76)c6ccccc6)nn5)cc4)nn3)N2C1=O		-0.81%	0.253%	-1.02%		5.44%	8.15%	9.02%	3.6%	28%	inactive	inactive			26.4 µM (active)			
C[C@]12CCC(=O)C=C1CC[C@@H]1[C@@H]2[C@@H](O)C[C@@]2(C)[C@H]1CC[C@]2(O)C(=O)CO	5.84% (inactive) and 30.7% (inactive)	98.9%	92.4%		inactive						inactive	inactive					-17.5% (inactive)	inactive
Nc1nc2[nH]cc(CCc3ccc(C(=O)N[C@@H](CCC(=O)O)C(=O)O)cc3)c2c(=O)[nH]1		14.6%	10.6%	4.66%		55.6%	48.3%		139%	115%	inactive			0.264 µM (active)				
COc1ccccc1-c1cccc(-c2c(O)c3cc(C#N)c(Cl)cc3[nH]c2=O)c1	99.8% (inactive)	97.4%	76%	74.9%		37.5% [at 57.5 µM]	84.4% [at 57.5 µM]	32.5% [at 57.5 µM]	14.1% [at 57.5 µM]	52.6% [at 92.2 µM]	inactive		inactive		30.3 µM (active)			
O=C(O)c1ccc(-c2c[nH]c3ccc(-c4ccccc4)cc23)cc1C1CCCC1	15.6% (inactive)	-0.426%	0.0014%	-0.0688%														
NCCc1ccc(O)c(O)c1					inactive	74.8%	20.2%	39.7%	53.9%	14.2%	inactive		inactive	16.6 µM (active)	16.6 µM (active)			
C/C(=C\C(=O)Nc1ccccc1C(=O)O)c1ccc2ccccc2c1	90.9% (inactive)	32.7%	101%	114%														
Cn1cnc2c(F)c(Nc3ccc(Br)cc3Cl)c(C(=O)NOCCO)cc21	17.6% (inactive)	91.2%	90.2%	94.6%		58.2%	95.9%	57.1%	97.3%	4.9%	inactive	inactive		16.6 µM (active)	2.64 µM (active)			
CCN(CCCO)CCCOc1ccc2c(Nc3cc(CC(=O)Nc4cccc(F)c4)[nH]n3)ncnc2c1		-1.31%	1.34%	0.759%												0.743 µM (active)		
